Bioassay records deposited in PubChem by several laboratories.
In the library only some 1.8% were active in any assay of this set; here they are far more common.
PfHsp40 rescue – rescue of yeast from PfHsp40 toxicity, primary screen, S. cerevisiae, ATP luminescence; growth rescue, % at 12.5 µM; actives 0.68% (n = 340,000); S. cerevisiae expressing PfHsp40, growth rescue; in the data active = growth rescue above about 28%, passing the limit was not always enough; inconclusive = no clear call, values can overlap the other calls;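 note: yeast W303a lacking pdr1 and pdr3 grown in galactose medium; growth measured after three days at 30 °C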
RN4220 kill – growth inhibition of S. aureus RN4220, primary screen, OD600 | actives 0.33% (n = 330,000) | AID 1259311, 2017 | inhibition, % (test concentration not listed) | 16 h; in the data active = inhibition above about 85%
PrPC surface inh – inhibitors of human cell surface prion protein PrPC, primary screen, cell-based, TR-FRET. TR-FRET read-out. Major prion protein (Homo sapiens), P04156. actives 0.43% (n = 370,000). inhibition, % at 13.8 µM; in the data active = inhibition above about 24%
ugtP null kill – growth inhibition of ugtP-null S. aureus, primary screen, RN4220 ugtP deletion, OD600. 16 h. AID 1259309, 2017. growth inhibition, % (concentration not given with the values). actives 0.54% (n = 330,000); in the data active = growth inhibition above about 68%
DUSP3 inh – VHR1 phosphatase inhibitors, primary screen, biochemical, absorbance, uHTS | Dual specificity protein phosphatase 3 (Homo sapiens), P51452 | actives 0.52% (n = 290,000) | inhibition, % at 13.3 µM | recombinant VHR phosphatase, pNPP absorbance; in the data active = inhibition above about 50%
Target sequence (P51452 whole entry, looked up): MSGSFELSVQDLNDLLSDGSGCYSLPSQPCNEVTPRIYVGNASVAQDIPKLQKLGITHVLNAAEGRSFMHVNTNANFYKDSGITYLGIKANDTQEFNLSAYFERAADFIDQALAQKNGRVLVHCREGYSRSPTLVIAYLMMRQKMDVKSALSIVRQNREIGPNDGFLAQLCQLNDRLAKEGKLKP
Large screens that a line does not name were inactive; ! = not active in a repeat.

O=C(NC(Cc1ccccc1)C(=O)O)OCC1c2ccccc2-c2ccccc21 (centres undefined)	DUSP3 inh 53
O=S1(=O)Nc2c(ccc3cccnc23)-c2ccccc21	RN4220 kill 98, ugtP null kill 98 (no result: PrPC surface inh)
C=CCn1c2ccccc2c(=O)c2cc(C#Cc3ccccn3)ccc21	PfHsp40 rescue 28.7 (no result: RN4220 kill, ugtP null kill, DUSP3 inh)
CCC(=O)N1CCN(c2ccc(NC(=S)NC(=O)c3ccc(OC)c([N+](=O)[O-])c3)cc2)CC1	none
O=C(O)COc1ccccc1C=NNC(=O)COc1ccc(-c2ccccc2)cc1	none (no result: PfHsp40 rescue, PrPC surface inh, DUSP3 inh)
CCOc1cc([N+](=O)[O-])cc(/C=N/NC(=O)c2c(-c3ccccc3)noc2C)c1O	PfHsp40 rescue 261 (no result: RN4220 kill, PrPC surface inh, ugtP null kill)
COc1ccc(CC(=O)Nc2ccc(C(=O)O)cc2NC(=O)Cc2ccc(OC)cc2)cc1	DUSP3 inh 57
O=S(=O)(N[C@@H]1C[C@H]2CC[C@@H]1C2)c1cccs1	none
COC(=O)C1=C(c2ccc(F)cc2OCc2ccccc2)CC2CCC1N2C(=O)NCc1ccc(C)cc1 (centres undefined)	none (no result: PfHsp40 rescue, PrPC surface inh, DUSP3 inh)
Cc1ccc(CN2C(=O)CCC2C(=O)NCc2ccc(F)cc2)cc1 (centres undefined)	PfHsp40 rescue 63
CC(=NNC(=O)c1cccc(Cl)c1)C1C(=O)c2ccccc2C1=O	none (no result: PfHsp40 rescue, PrPC surface inh, DUSP3 inh)
COC(=O)c1ccc(-c2ccc(C=NNC(=O)Cc3nnc(N)s3)o2)cc1	none (no result: PfHsp40 rescue, PrPC surface inh, DUSP3 inh)
Cc1ccc(C(=O)Sc2cccccc2=O)cc1	PfHsp40 rescue 698
CCCCCCCCN1C(=O)[C@@H](CC(=O)N2CCOCC2)C[C@@]2(C(=O)OC)C1=C[C@H](C(C)C)O[C@@H]2C1CC1	none (no result: PfHsp40 rescue, RN4220 kill, ugtP null kill, DUSP3 inh)
COCCN1CC(=O)N(c2cccc(C)c2C)C(c2ccc(Cl)cc2)C1=O (centres undefined)	none
CCc1nonc1NC(=O)c1oc2ccccc2c1C	DUSP3 inh 50
CCOc1ccc(C2C(C#N)=C(N)SC(N)=C2C#N)cc1OC	none (no result: PfHsp40 rescue, RN4220 kill, PrPC surface inh, ugtP null kill)
Cn1c(SCC(=O)Nc2ccc(NC(=O)c3ccccc3)cc2)nnc1-c1ccncc1	DUSP3 inh 52
O=S(=O)(c1ccccc1)N1N=C(c2ccccc2)CC1c1ccccc1F (centres undefined)	DUSP3 inh 53
Cc1ccc(C(C)NC(=S)NCc2ccc(F)cc2)cc1C (centres undefined)	none
COC(=O)C1C(O)C(C)C(O)C(C)C=CC=C(C)C(=O)Nc2c(C)c(OC(C)=O)c3c(c2O)C(=O)C(C)=C2OCOC(=C23)C(C)=CC(C)(O)C(O)C(C)C1O (centres undefined)	RN4220 kill 98.9, ugtP null kill 99.7 (no result: PfHsp40 rescue, PrPC surface inh, DUSP3 inh)
CN1c2ccccc2Sc2cc(N)ccc21	DUSP3 inh 55 (no result: RN4220 kill, ugtP null kill)
CCOC(=O)Oc1c(OC)cc(C(=O)OC2CC3CN4CCc5c([nH]c6cc(OC)ccc56)C4CC3C(C(=O)OC)C2OC)cc1OC (centres undefined)	none (no result: PfHsp40 rescue, PrPC surface inh, DUSP3 inh)
COc1ccc(C2C3C(=O)N(C(C)(C)C)C(=O)C3[C@]3(Cc4ccc(Cl)cc4)C(=O)N(c4ccc(Br)cc4)C(=O)N23)cc1 (some centres undefined)	none (no result: PfHsp40 rescue, PrPC surface inh, DUSP3 inh)
CC(=O)N1C(Cc2ccccc2)C=C[C@]1(C)C(=O)NCc1ccccn1 (some centres undefined)	none (no result: PfHsp40 rescue, PrPC surface inh, DUSP3 inh)
CCOC(=O)c1ccc(OCC2NCCc3cc(OC)c(OC)cc32)cc1 (centres undefined)	none
CSc1ccc(C=NNC(=O)CC(=O)NC(C)C)cc1	none (no result: PfHsp40 rescue, PrPC surface inh, DUSP3 inh)
Clc1c(Cl)c(Cl)c2n[nH]nc2c1Cl	PfHsp40 rescue 59
Cc1c2cc(O)c(=O)cc-2oc2cc(O)c(O)cc12	PrPC surface inh 60, DUSP3 inh 122!
C/C(=N\Nc1ccc([N+](=O)[O-])cc1)c1ccco1	PfHsp40 rescue 64 (no result: RN4220 kill, ugtP null kill)
Cn1nc(Cc2cccc3ccccc23)c(C#N)c1N	none (no result: DUSP3 inh)
CCOc1ccc(N2CC(O)=C(c3nc4ccccc4c(=O)[nH]3)C2=N)cc1	DUSP3 inh 56
O=C(NCCCN1CCOCC1)c1cccc(NC(=O)c2ccccc2)c1	PfHsp40 rescue 122.2 (no result: RN4220 kill, ugtP null kill, DUSP3 inh)
CCOc1ccc(NC(=O)C2CCCN(S(=O)(=O)c3ccc4[nH]c(=O)ccc4c3)C2)cc1 (centres undefined)	PfHsp40 rescue 49
CCN1C(=O)C2C(c3ccc(-c4ccc(OC)cc4)c(OC)c3)N3CCC[C@@]3(C(=O)OC)C2C1=O (some centres undefined)	none (no result: PfHsp40 rescue, PrPC surface inh, DUSP3 inh)
O=C1Nc2ccccc2Nc2ccc([N+](=O)[O-])cc21	none
Cc1c(C(=O)NN=Cc2ccncc2)no[n+]1[O-]	none (no result: PfHsp40 rescue, PrPC surface inh, DUSP3 inh)
O=C(Nc1ccc(Cl)c(Cl)c1)c1cccc(S(=O)(=O)NCc2cccnc2)c1	RN4220 kill 100
O=C(NCCc1ccccc1)c1ccc2c(=O)[nH]c3c(C(=O)NCC4CCCO4)sc(=S)n3c2c1 (centres undefined)	none (no result: RN4220 kill, ugtP null kill)
CN1CCN(c2ccc(NC(=S)NC(=O)c3cccc4c(Cl)cccc34)cc2)CC1	ugtP null kill 98
COc1ccc(C(=O)NC(=S)Nc2ccc(N3CCCC3)cc2)cc1	none
CC(=O)/C(N=Nc1cc2c(c([N+](=O)[O-])c1C)C(C)(C)CC2(C)C)=C(\C)O	ugtP null kill 89 (no result: PfHsp40 rescue)
CC(C)(Sc1ccc(CCN(CCCCC2CCCCC2)C(=O)NC2CCCCC2)cc1)C(=O)O	ugtP null kill 86 (no result: DUSP3 inh)
COc1ccc2[nH]c3c(N4CC(C)OC(C)C4)ncnc3c2c1 (centres undefined)	none (no result: PfHsp40 rescue)
Cc1[nH]c2ccc(C(=O)NC3CCC(C)CC3)cc2c1C (centres undefined)	none
O/N=C\c1ccccc1Oc1ccc(F)cc1	PfHsp40 rescue 59 (no result: RN4220 kill, ugtP null kill)
Cc1[nH]c2ccc(C(=O)NCCN3CCCCCC3)cc2c1C	none
CCN(CC)S(=O)(=O)c1ccc(NC(=O)CSc2cccc[n+]2[O-])cc1	DUSP3 inh 52.3 (no result: PrPC surface inh)
CC(C)(C)c1ccc(-c2csc(NNC3=NCCCCC3)n2)cc1	DUSP3 inh 55
CCC(C)NC(=O)NCc1ccccc1F (centres undefined)	DUSP3 inh 56
Cc1c(CCOC(=O)C23CC4(C)CC(C)(CC(C)(C4)C2)C3)sc[n+]1CC(=O)c1ccccc1	RN4220 kill 98, ugtP null kill 100
CCc1ccc(C(C)NC(=S)NCc2ccc(F)cc2)cc1 (centres undefined)	PfHsp40 rescue 227
CN(C)CCOc1ccc(-c2c(-c3ccsc3)sc3ccccc23)cc1	PfHsp40 rescue 91 (no result: RN4220 kill, ugtP null kill, DUSP3 inh)
O=C(O/N=C(\c1ccccc1)c1ccncc1)c1ccccc1Cl	PfHsp40 rescue 116.1 (no result: RN4220 kill, ugtP null kill)
O=c1c(O)cccc2cc(O)c(O)c(O)c12	PfHsp40 rescue 627 (no result: DUSP3 inh)
O=C1NN(c2cccc(Br)c2)C(=O)/C1=C/c1ccc(-c2cc([N+](=O)[O-])ccc2O)o1	DUSP3 inh 91 (no result: PrPC surface inh)
Cc1ccc(C(=O)c2c(C)oc3c2C(=O)C(=O)c2ccccc2-3)cc1	RN4220 kill 109, ugtP null kill 93 (no result: PrPC surface inh)
O=C(NC1CCCCC1)c1sc(=S)n2c1[nH]c(=O)c1ccccc12	RN4220 kill 100, ugtP null kill 100
Cc1nn(-c2ccccc2)c(N)c1Sc1cccc([N+](=O)[O-])c1	none
CC(C)Cc1cc(C(=O)N2N=C(C(F)F)CC2(O)C(F)F)c2ccccc2n1 (centres undefined)	none
O=c1[nH]c(N/N=C\c2ccc(F)cc2)nc2ccccc12	DUSP3 inh 57.4 (no result: RN4220 kill, ugtP null kill)
